Screening data: PubChem, several laboratories
This is a sample that favours compounds with a hit; in the whole collection about 3.3% have one here.
sPLA2-III inh = Blocks human group III sPLA2 activity; inhibition, % at 12.2 µM; Q9NZ20; QFRET BODIPY PC-A2 liposome hydrolysis, fluorescence; hit rate 0.56% among 370,000;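 active means inhibition above mean plus 3 SD of compounds lying within the high and low control bounds, cut at about 19% in these data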;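 further: 0% = median of test compound wells and 100% = no enzyme DMSO wells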
GRIN3A LBD mod = modulators (binders) of human NR3A ligand-binding domain; NR3A LBD differential scanning fluorimetry, Tm shift; 0% = protein alone, 100% = glycine-bound protein; hit rate 2.5% among 340,000; Tm shift relative to glycine control, % at 25 µM;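 active means melting temperature shift of at least 10% of the positive control shift, at one fixed dose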
UBC13 inh = inhibitors of human UBC13 polyubiquitin chain formation; P61088; inhibition, % at 20 µM; TR-FRET; hit rate 0.47% among 330,000; in the data active means inhibition above about 45%, passing the limit was not always enough
Target sequence (P61088 whole entry, looked up): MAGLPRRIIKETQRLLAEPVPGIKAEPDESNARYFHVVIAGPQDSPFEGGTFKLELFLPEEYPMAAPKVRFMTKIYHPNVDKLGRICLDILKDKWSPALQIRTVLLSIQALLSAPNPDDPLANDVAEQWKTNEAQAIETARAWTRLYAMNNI
UBC9 SUMO inh = SUMOylation inhibition; hit rate 0.36% among 290,000; AID 2006; HTRF SUMOylation assay, SAE1/SAE2 + UBC9, in vitro; inhibition, % at 35 µM; in the data active means inhibition above about 50%, passing the limit was not always enough
Target sequence (P63279 whole entry, looked up): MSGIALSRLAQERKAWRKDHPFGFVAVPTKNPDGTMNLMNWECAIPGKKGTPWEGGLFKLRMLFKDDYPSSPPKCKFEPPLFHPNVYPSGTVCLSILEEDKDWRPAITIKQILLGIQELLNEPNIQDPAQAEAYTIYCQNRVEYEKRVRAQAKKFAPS
* = called active by the depositor; . = no result given.

SMILES | sPLA2-III inh | GRIN3A LBD mod | UBC13 inh | UBC9 SUMO inh
COc1ccc(N2C(=O)/C(=C/C=C/c3ccccc3[N+](=O)[O-])C(=O)NC2=S)cc1 | 7 | 100* | -11 | 27
O=C(O)c1cc2ccccc2n1C1CCN(Cc2ccccc2)CC1 | -1 | . | . | .
CCn1nc(-c2cccs2)nc2c(=O)n(C)c(=O)nc1-2 | . | 0 | . | 101*
CN1CC[C@@H]2CN[C@H](c3ccccc3Br)C[C@@H]21 | -2 | . | . | .
COc1ccc(-n2c(/C=C/c3ccc(O)cc3)nc3ccccc3c2=O)cc1 | -32 | -4 | -2 | 14
COc1cccc(N2CCN(Cc3ccc(Cl)cc3)CC2)c1 | . | -2 | -2 | -9
CN(C)C(=O)Oc1ccc(-c2cn3cc(Cl)ccc3n2)cc1 | 0 | 13* | 11 | 26
COc1ccc2nc(-c3ccc(CN4CCC(n5nnc6ccccc65)CC4)cc3)c(-c3ccccc3)nc2c1 | 5 | . | . | .
COc1nc2ccccc2c(=O)n1-c1ccc(C)cc1 | -2 | -10 | -10 | -6
O=C1NC(=O)N(c2ccccc2F)C(=O)/C1=C/c1ccc(Sc2nc3ccccc3[nH]2)o1 | -13 | 102* | . | 21
O=c1c2ccccc2nc(-c2cccs2)n1-c1ccccc1 | 0 | -1 | 6 | 0
Cc1ccc2nsnc2c1-n1c(C)nc2ccccc2c1=O | 10 | 17* | -6 | 3
CC[n+]1c(/C=C/C=C/c2ccc(N(C)C)cc2)sc2ccccc21 | 37* | -2 | -297 | -283
COC(=O)C1=C(c2ccc(F)cc2OCc2ccccc2)C[C@@H]2CC[C@H]1N2C(=O)NCCN1CCOCC1 | 0 | 3 | 0 | .
COC(=O)c1c(C)n(Cc2ccccc2)c2ccc(O)cc12 | -4 | 14* | 13 | -15
O=[N+]([O-])c1ccc2c(c1)Cc1cc(O)ccc1-2 | -9 | 14* | . | .
CCOCCCn1c(N)c(C(=O)Nc2sc3c(c2C(=O)OC)CCCC3)c2nc3ccccc3nc21 | -26 | 17* | 4 | 99
CC(C)OC(=O)c1c(N)n(CC2CCCO2)c2nc3ccccc3nc12 (stereo not drawn) | -6 | -2 | 0 | 42
C=CCn1c(O)c(/C(C)=N/N2CCCCCC2)c(=O)[nH]c1=O | -2 | 14* | -10 | 5
CCCCn1c(N)c(C(=O)OCCOC)c2nc3ccccc3nc21 | 0 | 0 | 2 | 67*
Cn1c(O)c(/C=C2\C=c3ccccc3=NC2=O)c(=O)n(C)c1=O | -1 | 1 | 5 | 32
CC(NCc1ccc(Cl)c(Cl)c1)C(O)c1ccccc1 (stereo not drawn) | 12 | -1 | 6 | 2
CCN(CC)S(=O)(=O)c1ccc(NN=C(C#N)C#N)cc1 | -7 | 13* | -18 | -19
CC(C)OCCCNC(=O)c1c(N)n(CC2CCCO2)c2nc3ccccc3nc12 (stereo not drawn) | -13 | -4 | -4 | 98*
N[C@@H](Cc1c[nH]c2ccccc12)c1nnc(SCc2ccc(F)cc2)o1 | 1 | 13* | . | -19
SMILES | sPLA2-III inh | GRIN3A LBD mod | UBC13 inh | UBC9 SUMO inh
O=C(Nc1ccc(Cl)cc1)Nc1nccs1 | -4 | 28* | 3 | 4
CCCNC(=O)c1c(N)n(CC2CCCO2)c2nc3ccccc3nc12 (stereo not drawn) | -5 | 0 | 0 | 102*
O=C(NCCN1CCC2(CC1)C(=O)NCN2c1ccccc1)c1ccc(F)cc1F | -5 | . | . | .
COc1c(O)cc2c(c1OC)-c1ccc(OC)c(=O)cc1C(NC(C)=O)CC2 (stereo not drawn) | 11 | -3 | . | .
O=c1[nH]c(=O)n(Cc2ccc(F)cc2)c(O)c1C=NCCN1CCCCC1 | 1 | 20* | 12 | -3
COc1ccc(C2SCC(=O)Nc3c2c(C)nn3-c2ccccc2)cc1 (stereo not drawn) | -4 | 11* | -6 | 9
COCCOC(=O)c1c(N)n(Cc2ccccc2)c2nc3ccccc3nc12 | -12 | -2 | -20 | 24
Cc1cc(C)cc(N2C(=O)NC(=O)/C(=C\c3cccn3-c3ccccc3)C2=O)c1 | -8 | 24* | -4 | 12
O=C1CN=C(c2ccc[nH]2)c2cc(Cl)ccc2N1 | 3 | 3 | -8 | 15
O=C(NCCN1CCC2(CC1)C(=O)NCN2c1ccccc1)c1ccc(Cl)c(Cl)c1 | -2 | . | . | .
N#CC(C#N)=NNc1ccc(-n2ccc(C(F)(F)F)n2)cc1 | -1 | 7 | -6 | -3
CC[n+]1c(/C=C/N(C)c2ccccc2)sc2ccc(Cl)cc21 | 6 | -3 | -6 | 29
CCN(CC)c1ccc(/C=C2/C(=O)NC(=O)N(Cc3ccco3)C2=O)cc1 | -7 | 24* | -55 | 12
O=C1NC(=S)N(Cc2ccco2)C(=O)/C1=C\c1cccs1 | . | . | . | 94*
CC(C)C(NC(=O)OCc1ccccc1)P(=O)(Oc1ccccc1)Oc1ccccc1 (stereo not drawn) | -6 | . | . | .
Clc1cc(Cl)cc(CN2Cc3cc(Br)ccc3-n3nncc3C2)c1 | 7 | . | . | .
COC(=O)C1(N(C)c2ccccc2)CCN(Cc2ccccc2)CC1 | 3 | . | . | .
CN1C[C@H](CO)C=C2c3cccc4[nH]cc(c34)C[C@H]21 | -16 | -4 | -77 | 65*
O=C(CN1C(=O)[C@@H](Cc2ccccc2)N=C(c2ccccc2)c2ccccc21)NC1CCCCC1 | 0 | . | . | .
OC1CN2CCCC(O)C2C1O (stereo not drawn) | -1 | . | . | .
O=C(c1cccn2c(=O)c3ccc(Cl)cc3nc12)N1CCC2(CC1)OCCO2 | 3 | 3 | 0 | 58*
COC1=C(OC)[C@]23CCc4ccc(OC)c(OC)c4[C@]2(CCN3C)CC1=O | 1 | 13* | 1 | .
O=C(Cc1cc(=O)oc2cc(O)ccc12)NN=Cc1ccc(N(CCCl)CCCl)cc1 | -30 | 18* | . | .
CCCCCn1c(N)c(C(=O)NCc2cccs2)c2nc3ccccc3nc21 | -5 | 10 | 1 | 100
Cc1cc(C)cc(N2C(=O)NC(=O)/C(=C\c3cccn3-c3ccc(Cl)cc3)C2=O)c1 | -1 | 2 | -27 | 31
Cn1c(O)c(/C=C2\N=c3ccccc3=C2CCNC(=S)NC2CC2)c(=O)n(C)c1=O | -1 | 17* | -84 | 53
CC[C@H](C)[C@@H]1OC(=O)[C@H](C(C)C)N(C)C(=O)[C@H](C(C)C)NC(=O)[C@@H](C)[C@@H](CCCC#CBr)OC(=O)[C@H](C(C)C)N(C)C(=O)C2CCCN2C1=O (stereo partly drawn) | 0 | . | . | .
CCCCOCCCn1c(N)c(C(=O)OCCOC)c2nc3ccccc3nc21 | 4 | -1 | -17 | 18
Nc1c(C(=O)NCc2ccco2)c2nc3ccccc3nc2n1Cc1ccccc1 | -17 | -1 | -2 | 101*
Cc1ccc2c(c1)C1CN(C)CCC1N2C(=O)Nc1cccc(Cl)c1 (stereo not drawn) | -17 | 17* | 5 | -7
